In PubChem BioAssay:

Experiment: MRP1 drug-resistance reversers in H69AR cells – cell-based, doxorubicin co-treatment, pilot screen (AID 601)
Settings: H69AR cells + 2 uM doxorubicin, CellTiter-Glo, 72 h; measured here: viability with 2 uM doxorubicin; at 10 µM; stronger effect = lower value

| SMILES | viability [%] |
| --- | --- |
| O=C(c1ccc2nc(N3CCCCC3)sc2c1)N1CCN(c2ccccn2)CC1 | 100 |
| CC(C)CCNC(=O)Cn1c(NCCC(C)C)nc2c1c(=O)n(C)c(=O)n2C | 94 |
| CC(=O)NC(C)c1nc2ccccc2n1C(C)C (centres undefined) | 81.5 |
| NC(=O)CSc1cn(CCNC(=O)c2cccs2)c2ccccc12 | 91.9 |
| Cc1cccc(C2CC(c3ccc(Cl)cc3)Nc3nc(N)nn32)c1 (centres undefined) | 107 |
| CCOC(=O)CN1CC23C=CC(O2)C(C(=O)Nc2ccc(C(C)=O)cc2)C3C1=O (centres undefined) | 94 |
| CCCSc1nnc(N2C(=O)CC(c3ccsc3)C3=C2CCCC3=O)s1 (centres undefined) | 91.9 |
| O=C(CN1CCN(Cc2ccc(F)cc2Cl)C1=O)NCCCN1CCOCC1 | 87.8 |
| CN(C)CCCN1C(=O)CSC1c1ccccc1 (centres undefined) | 90.1 |
| COC(=O)Cn1c(=O)c2c(nc3n2CC(C)CN3c2ccc(C)c(C)c2)n(C)c1=O (centres undefined) | 69.7 |
| CCCSC1=C(C#N)C(c2cc(OC)ccc2OC)CC(=O)N1 (centres undefined) | 83.1 |
| O=C(Nc1ccc(CN2CCOCC2)cc1)c1cc2ccccn2n1 | 95.2 |
| CCN(CC)CCn1c(=N)n(CCO)c2ccccc21 | 92.9 |
| CCN(CCCNS(=O)(=O)c1ccc2c(c1)oc(=O)n2C)c1cccc(C)c1 | 84.5 |
| COc1ccc(OC)c(C2=NOC(C(=O)Nc3c(C)n(C)n(-c4ccccc4)c3=O)C2)c1 (centres undefined) | 86.5 |
| O=C(Cn1cc2c(n1)CCCCC2)N1CCc2ccccc2C1 | 89.8 |
| Cn1c(=O)c2c(nc(SCCCC#N)n2Cc2c(F)cccc2Cl)n(C)c1=O | 15.9 |
| CCN1CCN(Cc2ccc(NC(=O)Nc3ccccc3)cc2)CC1 | 89.3 |
| CCOC(=O)N1CCN(Cc2nc3c(c(=O)n(C)c(=O)n3C)n2Cc2ccccc2)CC1 | 78.7 |
| COCCCNC(=O)Cn1cc2c(n1)CCC(C)C2 (centres undefined) | 91.8 |

| SMILES | viability [%] |
| --- | --- |
| C=CCc1ccccc1OCCCCN1CCCC1 | 85.1 |
| COc1ccc(OCC(=O)N2CC3(C)CC2CC(C)(C)C3)cc1 (centres undefined) | 82.8 |
| O=C1c2ccccc2C(Nc2ccc(-c3nc4ccccc4[nH]3)cc2)N1Cc1ccco1 (centres undefined) | 68.1 |
| CCCNc1nc(N2CCOCC2)nc(N2CCOCC2)n1 | 93.9 |
| COCCn1c(SCC(=O)Nc2ccc3c(c2)OCCO3)nc2c(c1=O)SC(C)C2 (centres undefined) | 106 |
| COc1ccc(NC(=O)C2CCCN2S(=O)(=O)c2cccc3cccnc23)c(OC)c1 (centres undefined) | 95.9 |
| CCOC(=O)Cn1ncc(-c2ccccc2)c1N | 86 |
| O=C(O)C1CC(=O)N(CCOc2ccccc2)C1 (centres undefined) | 97 |
| Cc1ccc(-n2c3c(cc(C(=O)NCCCN4CCOCC4)c2=O)C(=O)CC(C)(C)C3)cc1 | 97.9 |
| CCOC(=O)C1CCN(Cc2ccc(OC)c(C)c2OC)CC1 | 83.7 |
| COc1ccc(C(C)N2CC34C=CC(O3)C(C(=O)OCC(C)C)C4C2=O)cc1 (centres undefined) | 81.9 |
| Cc1c(NC(=O)C2CCCCN2S(=O)(=O)c2ccc(Cl)cc2)c(=O)n(-c2ccccc2)n1C (centres undefined) | 98.2 |
| CC(C)(NC(=O)N1CCCC1)c1cccc(C(C)(C)NC(=O)N2CCCC2)c1 | 90.3 |
| CC(C)NC(=O)c1ccc2c(c1)nnn2C | 98.8 |
| Cc1ccc(C(=O)CC2(O)C(=O)N(C)c3ccc(Br)cc32)c(C)c1 (centres undefined) | 91.9 |
| Cc1ccc(NC(=O)CN(c2ccc3c(c2)OCO3)S(=O)(=O)c2c(C)n[nH]c2C)cc1 | 91.5 |
| COc1ccc(N2CCN(Cc3nc4c(c(=O)n(C)c(=O)n4C)n3Cc3ccccc3C)CC2)cc1 | 54.9 |
| CN(C(=O)c1ccco1)c1nnc(C23CC4CC(CC(C4)C2)C3)s1 | 76.5 |
| CCCC(=O)C1=C(N(C)c2ccccc2)CC(C)(C)C(C(=O)OC)C1=O (centres undefined) | 93.2 |
